# Source: PubChem BioAssay
# A selection: hits, their analogues and other compounds. The true share with any hit is near 2.2%.
# ADAM10 inh: inhibits human ADAM10; O14672; recombinant ADAM10, EDANS/DABCYL FRET peptide cleavage, 3 h; inhibition, % at 7 µM; hit rate 0.62% among 370,000;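 active means inhibition above a per-campaign cutoff equal to the mean of compounds falling between control-based bounds plus 3 SD, cut at about 20% in these data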;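 further: 0% = DMSO wells while the 100% control is not disclosed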
# proKLK7 act: activators of human kallikrein-7 zymogen; P49862; purified proKLK7, EDANS-DABCYL substrate fluorescence; 100% is mature enzyme control, 0% vehicle; activation, % at 7 µM; hit rate 0.9% among 370,000; AID 652039;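 active means activation above the mean of all tested compounds plus 3 SD, computed per campaign excluding outliers beyond control limits, cut at about 13% in these data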
# GC-A act: GC-A (human) enzyme activation; P16066; HEK293 GC-A cells, cGMP TR-FRET, EC30 ANP; 0% at EC30 ANP, 100% saturating ANP; activation, % at 10 µM; hit rate 0.14% among 370,000; in the data active means activation above about 40%
# ADAM17 inh: inhibitors of human ADAM17 | recombinant ADAM17, EDANS/DABCYL FRET peptide cleavage | inhibition, % at 6.95 µM | AID 720648 | hit rate 0.83% among 370,000;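 active means inhibition above the mean of compounds lying between control limits plus 3 SD, set per campaign, cut at about 8.5% in these data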;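 further: 0% = DMSO-only wells as the low control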
# GC-B act: GC-B (human) receptor activation; activation, % at 10 µM; hit rate 0.11% among 370,000; HEK293-GC-B cells, CNP EC30, cGMP TR-FRET; 0% at EC30 CNP, 100% saturating CNP; P20594;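 active means activation at 10 µM reaching about 35% in either raw or pattern-adjusted values, limit read from the data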
# ADAM10 counter: inhibits human ADAM10 in ADAM17 exosite counter-screen; shares compounds with ADAM17 inh; recombinant ADAM10, EDANS/DABCYL FRET peptide cleavage, 3 h; inhibition, % at 6.95 µM; hit rate 47% among 2,900; AID 743256;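 active means mean inhibition over the triplicate runs exceeds the activity threshold set in the earlier primary screen, cut at about 20% in these data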;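 further: 0% = DMSO wells and 100% = marimastat wells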
# ADAM17 confirm: confirmation of inhibitors of human ADAM17. shares compounds with ADAM17 inh. hit rate 65% among 2,900. inhibition, % at 6.95 µM. recombinant ADAM17, EDANS/DABCYL QFRET peptide cleavage;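 active means mean inhibition across replicates above the hit cutoff set in the primary screen, cut at about 8.5% in these data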;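 further: 0% = DMSO wells and 100% = marimastat wells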
# Active calls of the source: *; · = no result given.
SMILES,ADAM10 inh,proKLK7 act,GC-A act,ADAM17 inh,GC-B act,ADAM10 counter,ADAM17 confirm
Cc1cc(NC(=O)CSc2cc(Cl)ccc2Cl)n(-c2ccccc2)n1,17,0,0,9.2*,-9,5,4
O=C(NC(Nc1nc2ccc([N+](=O)[O-])cc2s1)(C(F)(F)F)C(F)(F)F)c1ccccc1Cl,16,0,10,11*,8,22*,13*
Cc1cc(C)cc(C(=O)OCCCN(C)C2CN(Cc3cn(Cc4ccccc4C(F)(F)F)nn3)S(=O)(=O)C2)c1 (stereo not given),10,0,-7,2,-3,·,·
COC(=O)C[C@@H]1CC[C@H]2[C@@H](COc3ccc(NS(=O)(=O)c4ccccc4F)cc3C(=O)N2C)O1,-3,0,3,-2,-5,·,·
O=C(COC(=O)c1ccc(Br)o1)Nc1cccc(S(=O)(=O)N2CCCCCC2)c1,12,0,0,9.8*,-6,26*,15*
Cc1ccccc1-c1cc2nc(Oc3ccc4c(c3)OCO4)n(C)c(=O)c2s1,-5,0,0,0,-2,·,·
Nc1nc(SCC(=O)Nc2cccc([N+](=O)[O-])c2)n[nH]1,-12,0,-3,2,0,·,·
CCC[C@H]1[C@@H](NCc2cccs2)CC[C@@]23CCCN2C(=O)CCC[C@@H]13,3,·,-21,1,-25,·,·
CN(C)C(=O)CCc1ccc2c3c([nH]c2c1)[C@]1(C)[C@@H](C(=O)N2CCOCC2)C[C@H](CC(=O)NCc2ccco2)C(=O)N1CC3,-9,1,5,-3,3,·,·
O=C(Cn1nnc(-c2ccccc2F)n1)Nc1ccc(Cl)c(Cl)c1,-2,0,0,1,-7,·,·
C/C(=N\NC(=S)NCc1ccccc1)c1ccc2ccccc2c1OC(F)F,18,-1,-2,12*,1,4,8
Cc1c(C=O)c2ccccn2c1C(=O)c1ccc(F)cc1,12,0,-28,10*,-7,-4,3
COC(=O)c1cc(C(=O)OC)n(Cc2ccc(C)cc2)c1C,7,0,-9,9.2*,4,0,3
COc1ccc(F)cc1-c1cc(C(C)=O)c2n(c1=O)CCC2,2,0,2,-4,4,·,·
CSc1ncccc1C(=O)OCC(=O)Nc1ccc(S(=O)(=O)N2CCCC2)cc1,9,1,2,9.5*,-3,1,6
Cc1cc(-n2c(C)cc(C(=O)CSc3nnnn3-c3ccccc3)c2C)no1,3,1,0,1,0,·,·
O=C1N2Cc3ccccc3C2CS(=O)(=O)N1Cc1ccccc1 (stereo not given),3,-1,0,2,-2,·,·
Cc1cccc(OCCC(=O)Nc2ccc(C)c(S(=O)(=O)N3CCCCC3)c2)c1,26*,1,1,14*,-2,36*,18*
C/C(=N\NC(=S)NCCc1ccccc1)c1ccc(Cl)cc1,19,0,3,9.6*,4,9,7
COc1ccc(-n2c(SCC(=O)Nc3cc(C)c(NC(=O)c4ccccc4)cc3OC)nnc2-c2ccccc2F)cc1,11,-2,-3,7,0,·,·
NS(=O)(=O)c1ccc(NC(=O)N[C@@H](Cc2ccccc2)C(=O)O)cc1,0,0,-7,9.8*,-4,11,8
COc1cc(C(O)c2nc(-c3ccc(F)cc3OC)cs2)ccc1F (stereo not given),3,0,-5,12*,-11,26*,14*
CN(C)S(=O)(=O)N1C(=O)c2ccccc2C1=O,-3,0,2,4,2,·,·
Cn1c(=O)c2[nH]c(SCC(=O)N3CCN(c4cccc(C(F)(F)F)c4)CC3)nc2n(C)c1=O,0,1,-1,-2,-1,·,·
COc1ccc(C(c2ccc(OC)cc2)N2CCN(C(=O)c3noc(C)c3[N+](=O)[O-])CC2)cc1,13,·,-3,4,0,·,·
SMILES,ADAM10 inh,proKLK7 act,GC-A act,ADAM17 inh,GC-B act,ADAM10 counter,ADAM17 confirm
C[C@@H](c1ccccc1)N1C[C@H](COCc2ccccc2)Oc2cc(N3CC[C@@H](O)C3)ccc2S1(=O)=O,12,0,-4,10*,0,16,6
Nn1c(SCC(=O)Nc2ccc(OCc3ccccc3)cc2)nnc1-c1cc(-c2ccccc2)n[nH]1,6,0,-7,0,-12,·,·
O=S(=O)(Nc1ccc(O)c(Sc2nc3ccccc3s2)c1)c1ccc(F)cc1,19,0,3,10*,5,34*,23*
CCN1CCCCC(NC(=O)c2cccc(C(F)(F)F)c2)C1=O (stereo not given),-1,1,1,-2,7,·,·
C[C@H](CO)N1C[C@H](C)[C@@H](CN(C)Cc2ccc(Oc3ccccc3)cc2)Oc2c(NC(=O)c3ccncc3)cccc2C1=O,20,1,1,12*,-2,13,8
O=C(CN1CCN(Cc2ccccc2)CC1)Nc1cccc(S(=O)(=O)N2CCCCCC2)c1,14,0,7,8.9*,0,22*,11*
C[C@H](c1ccccc1)N1C[C@H](COCc2ccccc2)Oc2cc(N3CC[C@@H](O)C3)ccc2S1(=O)=O,13,0,-5,9.8*,-6,29*,15*
CCC(CC)C(=O)Nc1c2c(nn1-c1ccc(OC)cc1)CS(=O)C2 (stereo not given),8,-1,0,8.7*,-2,19,8
Cc1ccc(NC(CNS(=O)(=O)c2ccc(Cl)cc2)c2ccccc2)cc1 (stereo not given),15,0,-18,13*,-16,31*,15*
COc1ccc(C2c3c(-c4ccccc4O)n[nH]c3C(=O)N2CCc2ccc(OC)c(OC)c2)cc1 (stereo not given),24*,0,4,12*,3,23*,15*
O=C(CSc1cn(CCNC(=O)c2c(F)cccc2F)c2ccccc12)NCC1CCCO1 (stereo not given),0,0,1,0,6,·,·
COc1ccc(-n2c(COc3ccc(C)cc3)nnc2SCC(=O)c2ccc(-c3ccccc3)cc2)cc1,5,0,-2,2,0,·,·
COc1ccc(NC(=O)N(C)C[C@H]2Oc3c(NC(=O)c4nc5ccccc5s4)cccc3C(=O)N([C@@H](C)CO)C[C@H]2C)cc1,18,2,-2,12*,3,25*,13*
Oc1ccc(-c2nc(=S)[nH][nH]2)cc1,-23,-3,-2,-8,4,·,·
CN(C(=O)c1ccc(NC(=O)Cc2cccc(NC(=O)C3CCCN(C(=O)C4CCCC4)C3)c2)cc1)C1CCCC1 (stereo not given),5,1,3,9.4*,-1,18,9
CC(C)CC1C(=O)N(Cc2cn(CCC3OCCCO3)nn2)CCS(=O)(=O)N1Cc1ccc(-c2ccc(Cl)cc2)cc1 (stereo not given),-17,0,0,2,3,·,·
